Test results taken from ChEMBL document CHEMBL2218924, “A broad activity screen in support of a chemogenomic map for kinase signalling research and drug discovery” (Biochem J, 2013).

Experiments:
[1] = target: T1, Tyrosine-protein kinase ITK/TSK (Homo sapiens) (UniProt Q08881); details: at 10 µM
T1 sequence (whole entry): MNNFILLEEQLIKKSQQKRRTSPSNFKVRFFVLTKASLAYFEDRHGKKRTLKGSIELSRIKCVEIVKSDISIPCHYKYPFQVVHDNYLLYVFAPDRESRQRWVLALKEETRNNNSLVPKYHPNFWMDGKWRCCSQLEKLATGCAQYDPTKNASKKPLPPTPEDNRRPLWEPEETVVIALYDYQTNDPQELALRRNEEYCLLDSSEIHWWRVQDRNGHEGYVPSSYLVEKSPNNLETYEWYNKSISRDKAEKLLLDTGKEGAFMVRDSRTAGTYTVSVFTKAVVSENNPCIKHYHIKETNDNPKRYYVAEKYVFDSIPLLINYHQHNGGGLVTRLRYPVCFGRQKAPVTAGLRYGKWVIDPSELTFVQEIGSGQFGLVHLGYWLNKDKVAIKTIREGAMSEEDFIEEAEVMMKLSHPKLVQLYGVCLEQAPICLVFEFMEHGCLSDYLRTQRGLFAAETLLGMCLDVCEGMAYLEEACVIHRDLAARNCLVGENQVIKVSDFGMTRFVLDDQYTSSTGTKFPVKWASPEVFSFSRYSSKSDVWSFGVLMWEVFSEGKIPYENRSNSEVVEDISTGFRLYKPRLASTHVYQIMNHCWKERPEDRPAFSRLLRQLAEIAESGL

[2] = target: Tyrosine-protein kinase JAK2 (Homo sapiens) (UniProt O60674); details: at 1 µM
Tyrosine-protein kinase JAK2 (Homo sapiens), sequence (O60674 whole entry): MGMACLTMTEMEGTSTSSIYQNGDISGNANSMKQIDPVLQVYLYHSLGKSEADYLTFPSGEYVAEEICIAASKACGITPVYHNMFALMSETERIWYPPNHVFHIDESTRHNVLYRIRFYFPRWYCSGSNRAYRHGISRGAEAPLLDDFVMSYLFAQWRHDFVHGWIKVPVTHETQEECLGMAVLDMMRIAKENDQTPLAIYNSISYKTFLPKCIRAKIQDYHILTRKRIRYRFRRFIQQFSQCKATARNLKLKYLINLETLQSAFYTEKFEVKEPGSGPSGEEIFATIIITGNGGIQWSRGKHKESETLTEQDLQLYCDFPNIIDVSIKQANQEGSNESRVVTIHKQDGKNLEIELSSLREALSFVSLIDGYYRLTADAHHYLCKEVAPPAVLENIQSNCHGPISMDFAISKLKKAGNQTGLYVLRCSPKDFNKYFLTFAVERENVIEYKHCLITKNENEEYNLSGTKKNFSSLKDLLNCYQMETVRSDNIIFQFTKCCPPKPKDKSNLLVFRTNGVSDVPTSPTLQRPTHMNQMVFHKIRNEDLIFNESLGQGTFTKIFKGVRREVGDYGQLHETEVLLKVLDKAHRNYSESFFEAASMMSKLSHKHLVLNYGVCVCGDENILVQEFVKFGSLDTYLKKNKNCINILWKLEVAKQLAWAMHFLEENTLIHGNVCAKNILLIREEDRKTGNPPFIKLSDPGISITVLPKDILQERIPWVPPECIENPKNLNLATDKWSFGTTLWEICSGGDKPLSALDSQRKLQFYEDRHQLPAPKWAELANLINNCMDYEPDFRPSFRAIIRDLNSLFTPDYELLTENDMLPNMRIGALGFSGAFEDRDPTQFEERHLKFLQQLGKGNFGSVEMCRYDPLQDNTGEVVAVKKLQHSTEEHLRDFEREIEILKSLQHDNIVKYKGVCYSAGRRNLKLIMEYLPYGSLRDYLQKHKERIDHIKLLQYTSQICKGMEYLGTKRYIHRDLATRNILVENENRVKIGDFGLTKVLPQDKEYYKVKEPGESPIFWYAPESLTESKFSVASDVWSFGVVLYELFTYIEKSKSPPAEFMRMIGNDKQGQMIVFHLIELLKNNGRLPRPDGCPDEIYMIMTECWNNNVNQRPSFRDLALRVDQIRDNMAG

[3] = target: Tyrosine-protein kinase JAK2 (Homo sapiens) (UniProt O60674); details: at 10 µM
[4] = target: T2, Tyrosine-protein kinase JAK3 (Homo sapiens) (UniProt P52333); details: at 1 µM
T2 sequence (whole entry): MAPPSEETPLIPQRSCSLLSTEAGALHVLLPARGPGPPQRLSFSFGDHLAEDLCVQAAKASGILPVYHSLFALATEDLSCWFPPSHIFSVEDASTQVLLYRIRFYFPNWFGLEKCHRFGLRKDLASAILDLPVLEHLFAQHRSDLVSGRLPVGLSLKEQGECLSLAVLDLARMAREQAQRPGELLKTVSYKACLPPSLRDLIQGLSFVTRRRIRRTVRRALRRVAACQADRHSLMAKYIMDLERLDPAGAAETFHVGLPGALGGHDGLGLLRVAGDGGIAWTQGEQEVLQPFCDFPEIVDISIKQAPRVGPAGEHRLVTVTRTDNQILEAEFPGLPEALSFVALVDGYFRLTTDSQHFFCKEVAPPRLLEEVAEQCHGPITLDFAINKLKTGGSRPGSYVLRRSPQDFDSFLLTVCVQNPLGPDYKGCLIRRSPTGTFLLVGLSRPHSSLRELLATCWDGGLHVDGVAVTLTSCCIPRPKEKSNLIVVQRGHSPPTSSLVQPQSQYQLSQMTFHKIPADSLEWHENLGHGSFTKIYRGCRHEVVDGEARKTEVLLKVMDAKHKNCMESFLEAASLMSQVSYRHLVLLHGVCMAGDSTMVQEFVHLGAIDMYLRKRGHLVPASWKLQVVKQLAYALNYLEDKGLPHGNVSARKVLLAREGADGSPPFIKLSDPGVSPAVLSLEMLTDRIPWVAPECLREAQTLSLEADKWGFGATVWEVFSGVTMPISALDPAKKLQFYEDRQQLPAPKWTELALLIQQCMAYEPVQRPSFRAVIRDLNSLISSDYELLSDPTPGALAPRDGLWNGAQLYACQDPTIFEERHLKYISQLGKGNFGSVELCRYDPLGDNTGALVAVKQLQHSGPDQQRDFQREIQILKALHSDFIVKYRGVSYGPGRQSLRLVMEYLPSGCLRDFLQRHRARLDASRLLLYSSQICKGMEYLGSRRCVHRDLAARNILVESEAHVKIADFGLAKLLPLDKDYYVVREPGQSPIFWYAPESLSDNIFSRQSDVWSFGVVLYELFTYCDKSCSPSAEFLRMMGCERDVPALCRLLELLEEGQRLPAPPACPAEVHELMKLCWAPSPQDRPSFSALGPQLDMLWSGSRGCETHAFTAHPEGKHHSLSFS

[5] = target: T2, Tyrosine-protein kinase JAK3 (Homo sapiens); details: at 10 µM
[6] = target: LIM domain kinase 1 (Homo sapiens) (UniProt P53667); details: at 1 µM
LIM domain kinase 1 (Homo sapiens), sequence (P53667 whole entry, looked up, the tested form may be a part): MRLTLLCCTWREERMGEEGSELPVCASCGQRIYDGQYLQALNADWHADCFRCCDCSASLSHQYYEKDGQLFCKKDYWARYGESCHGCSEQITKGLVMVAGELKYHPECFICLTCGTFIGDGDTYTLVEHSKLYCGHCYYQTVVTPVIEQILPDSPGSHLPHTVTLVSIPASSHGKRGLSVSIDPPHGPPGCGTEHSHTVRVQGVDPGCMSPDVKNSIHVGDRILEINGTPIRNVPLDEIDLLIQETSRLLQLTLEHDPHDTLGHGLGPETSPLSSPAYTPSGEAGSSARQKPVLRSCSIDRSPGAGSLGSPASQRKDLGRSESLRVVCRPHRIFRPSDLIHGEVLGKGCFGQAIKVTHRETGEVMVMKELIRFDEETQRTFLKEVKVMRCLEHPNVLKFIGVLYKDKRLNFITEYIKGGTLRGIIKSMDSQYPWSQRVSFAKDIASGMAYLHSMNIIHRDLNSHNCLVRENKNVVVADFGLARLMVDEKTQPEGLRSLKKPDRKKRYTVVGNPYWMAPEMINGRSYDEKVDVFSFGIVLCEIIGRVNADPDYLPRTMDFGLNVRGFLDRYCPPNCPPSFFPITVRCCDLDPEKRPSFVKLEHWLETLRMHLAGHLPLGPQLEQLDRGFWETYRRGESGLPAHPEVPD

[7] = target: LIM domain kinase 1 (Homo sapiens) (UniProt P53667); details: at 10 µM
[8] = target: T3, Serine/threonine-protein kinase STK11 (Homo sapiens) (UniProt Q15831); details: at 1 µM
T3 sequence (whole entry): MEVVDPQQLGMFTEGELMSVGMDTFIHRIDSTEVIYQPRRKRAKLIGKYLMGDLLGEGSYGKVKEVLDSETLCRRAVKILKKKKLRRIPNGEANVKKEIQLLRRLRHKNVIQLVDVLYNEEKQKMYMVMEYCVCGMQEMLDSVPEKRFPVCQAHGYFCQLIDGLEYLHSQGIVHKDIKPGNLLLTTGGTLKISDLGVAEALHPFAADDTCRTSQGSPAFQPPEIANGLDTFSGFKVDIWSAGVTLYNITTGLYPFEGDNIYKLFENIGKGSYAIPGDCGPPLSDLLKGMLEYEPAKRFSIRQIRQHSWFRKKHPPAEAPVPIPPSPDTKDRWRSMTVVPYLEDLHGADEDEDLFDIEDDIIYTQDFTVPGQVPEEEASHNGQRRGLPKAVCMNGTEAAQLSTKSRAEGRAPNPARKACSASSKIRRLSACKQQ

[9] = target: T3, Serine/threonine-protein kinase STK11 (Homo sapiens); details: at 10 µM
[10] = target: Mitogen-activated protein kinase 8 (Homo sapiens) (UniProt P45983); details: at 10 µM
Mitogen-activated protein kinase 8 (Homo sapiens), sequence (P45983 whole entry): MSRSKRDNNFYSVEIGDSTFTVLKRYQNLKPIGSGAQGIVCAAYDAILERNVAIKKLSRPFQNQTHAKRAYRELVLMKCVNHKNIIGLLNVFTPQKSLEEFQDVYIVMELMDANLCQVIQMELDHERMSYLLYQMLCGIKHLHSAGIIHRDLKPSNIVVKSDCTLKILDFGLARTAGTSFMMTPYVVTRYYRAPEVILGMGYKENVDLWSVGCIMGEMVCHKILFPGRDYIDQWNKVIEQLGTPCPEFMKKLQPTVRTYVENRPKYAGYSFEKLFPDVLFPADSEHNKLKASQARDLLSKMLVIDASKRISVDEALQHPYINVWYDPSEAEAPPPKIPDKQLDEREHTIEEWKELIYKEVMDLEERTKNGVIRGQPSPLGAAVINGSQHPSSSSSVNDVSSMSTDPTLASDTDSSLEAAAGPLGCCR

[11] = target: Mitogen-activated protein kinase 9 (Homo sapiens) (UniProt P45984); details: at 1 µM
Mitogen-activated protein kinase 9 (Homo sapiens), sequence (P45984 whole entry, looked up): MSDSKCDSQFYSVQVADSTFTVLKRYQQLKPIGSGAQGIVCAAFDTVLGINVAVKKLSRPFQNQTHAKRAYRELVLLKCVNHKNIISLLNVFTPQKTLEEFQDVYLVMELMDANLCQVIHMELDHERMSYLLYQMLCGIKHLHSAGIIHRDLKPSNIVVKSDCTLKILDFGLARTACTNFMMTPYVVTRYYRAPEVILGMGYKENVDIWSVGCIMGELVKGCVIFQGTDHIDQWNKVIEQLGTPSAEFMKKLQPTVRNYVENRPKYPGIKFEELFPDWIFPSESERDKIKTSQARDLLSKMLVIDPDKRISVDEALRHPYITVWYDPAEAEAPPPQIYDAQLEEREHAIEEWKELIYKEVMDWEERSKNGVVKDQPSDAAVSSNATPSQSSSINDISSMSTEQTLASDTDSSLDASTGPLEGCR

[12] = target: Mitogen-activated protein kinase 9 (Homo sapiens) (UniProt P45984); details: at 10 µM
[13] = target: Mitogen-activated protein kinase 10 (Homo sapiens) (UniProt P53779); details: at 1 µM
Mitogen-activated protein kinase 10 (Homo sapiens), sequence (P53779 whole entry): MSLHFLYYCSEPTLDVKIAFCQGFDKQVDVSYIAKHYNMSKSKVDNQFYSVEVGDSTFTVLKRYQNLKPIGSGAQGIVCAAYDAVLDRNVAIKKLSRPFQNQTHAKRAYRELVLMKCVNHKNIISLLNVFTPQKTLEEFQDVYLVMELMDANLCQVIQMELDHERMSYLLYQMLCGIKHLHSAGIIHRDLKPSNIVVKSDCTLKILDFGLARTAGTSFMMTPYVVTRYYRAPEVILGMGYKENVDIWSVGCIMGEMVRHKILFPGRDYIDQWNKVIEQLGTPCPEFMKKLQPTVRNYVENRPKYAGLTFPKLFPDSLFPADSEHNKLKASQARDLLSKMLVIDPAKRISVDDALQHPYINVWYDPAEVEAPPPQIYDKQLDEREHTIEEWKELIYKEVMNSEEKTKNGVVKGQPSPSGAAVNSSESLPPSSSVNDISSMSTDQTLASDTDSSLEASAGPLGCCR

[14] = target: Mitogen-activated protein kinase 10 (Homo sapiens) (UniProt P53779); details: at 10 µM
[15] = target: Vascular endothelial growth factor receptor 2 (Homo sapiens) (UniProt P35968); details: at 1 µM
[16] = target: Vascular endothelial growth factor receptor 2 (Homo sapiens) (UniProt P35968); details: at 10 µM
[17] = target: Serine/threonine-protein kinase 10 (Homo sapiens) (UniProt O94804); details: at 1 µM
Serine/threonine-protein kinase 10 (Homo sapiens), sequence (O94804 whole entry, looked up): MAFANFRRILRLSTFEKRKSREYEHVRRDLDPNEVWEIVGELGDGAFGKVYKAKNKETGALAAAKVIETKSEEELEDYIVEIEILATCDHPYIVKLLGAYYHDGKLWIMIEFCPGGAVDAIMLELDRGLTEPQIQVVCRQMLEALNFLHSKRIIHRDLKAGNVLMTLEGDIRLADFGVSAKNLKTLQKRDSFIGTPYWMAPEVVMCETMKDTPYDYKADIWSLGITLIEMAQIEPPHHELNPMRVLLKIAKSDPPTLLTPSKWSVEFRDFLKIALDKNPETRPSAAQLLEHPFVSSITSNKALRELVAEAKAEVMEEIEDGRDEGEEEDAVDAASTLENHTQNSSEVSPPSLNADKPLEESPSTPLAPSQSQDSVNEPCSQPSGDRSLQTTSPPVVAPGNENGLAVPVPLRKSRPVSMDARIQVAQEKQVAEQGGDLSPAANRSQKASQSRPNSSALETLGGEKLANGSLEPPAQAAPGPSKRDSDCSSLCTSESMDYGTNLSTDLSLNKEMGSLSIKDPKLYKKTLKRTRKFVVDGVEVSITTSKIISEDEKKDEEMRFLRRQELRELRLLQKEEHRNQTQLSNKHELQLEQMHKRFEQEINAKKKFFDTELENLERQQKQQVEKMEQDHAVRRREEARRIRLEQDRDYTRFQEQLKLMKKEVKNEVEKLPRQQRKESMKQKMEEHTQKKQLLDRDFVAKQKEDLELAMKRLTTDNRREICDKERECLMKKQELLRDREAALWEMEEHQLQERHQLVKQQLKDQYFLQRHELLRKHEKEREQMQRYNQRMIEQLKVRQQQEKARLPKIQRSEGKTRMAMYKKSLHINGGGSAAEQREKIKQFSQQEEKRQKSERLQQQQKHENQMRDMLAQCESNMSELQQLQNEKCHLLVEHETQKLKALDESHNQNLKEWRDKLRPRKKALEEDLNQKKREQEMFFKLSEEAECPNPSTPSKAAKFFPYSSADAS

[18] = target: Serine/threonine-protein kinase 10 (Homo sapiens) (UniProt O94804); details: at 10 µM
[19] = target: Tyrosine-protein kinase Lck (Homo sapiens) (UniProt P06239); details: at 1 µM
Tyrosine-protein kinase Lck (Homo sapiens), sequence (P06239 2-509 limits assumed): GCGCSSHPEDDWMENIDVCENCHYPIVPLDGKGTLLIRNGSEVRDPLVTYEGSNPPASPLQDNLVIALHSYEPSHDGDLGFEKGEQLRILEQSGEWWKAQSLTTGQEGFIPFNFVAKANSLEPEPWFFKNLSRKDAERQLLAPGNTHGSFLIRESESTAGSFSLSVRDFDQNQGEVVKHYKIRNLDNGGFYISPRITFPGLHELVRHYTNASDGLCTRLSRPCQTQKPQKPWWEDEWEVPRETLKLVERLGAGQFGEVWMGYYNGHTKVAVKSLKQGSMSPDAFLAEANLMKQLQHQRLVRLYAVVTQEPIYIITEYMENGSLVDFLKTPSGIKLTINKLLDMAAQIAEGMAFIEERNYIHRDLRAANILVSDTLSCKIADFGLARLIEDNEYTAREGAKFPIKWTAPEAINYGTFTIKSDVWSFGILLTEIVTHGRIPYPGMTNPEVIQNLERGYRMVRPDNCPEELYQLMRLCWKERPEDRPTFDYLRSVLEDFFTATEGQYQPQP

[20] = target: Mitogen-activated protein kinase 8 (Homo sapiens) (UniProt P45983); details: at 1 µM

| SMILES | residual activity [1] [%] | residual activity [2] [%] | residual activity [3] [%] | residual activity [4] [%] | residual activity [5] [%] | residual activity [6] [%] | residual activity [7] [%] | residual activity [8] [%] | residual activity [9] [%] | residual activity [10] [%] | residual activity [11] [%] | residual activity [12] [%] | residual activity [13] [%] | residual activity [14] [%] | residual activity [15] [%] | residual activity [16] [%] | residual activity [17] [%] | residual activity [18] [%] | residual activity [19] [%] | residual activity [20] [%] |
| --- | --- | --- | --- | --- | --- | --- | --- | --- | --- | --- | --- | --- | --- | --- | --- | --- | --- | --- | --- | --- |
| O=C(Nc1nc2ccccc2n1CCN1CCOCC1)c1cccc([N+](=O)[O-])c1 | 52 | 24 | 40 | 85 | 69 | 105 | 88 | 100 | 100 |  |  |  |  |  |  |  |  |  |  |  |
| CC(C)c1nn(-c2c(Cl)cccc2Cl)c2nc(Cc3ccc(OCCO)cc3)[nH]c(=O)c12 | 96 | 85 | 100 | 103 | 106 | 102 | 84 | 90 | 48 | 94 | 99 | 86 | 81 | 29 | 98 | 89 | 55 | 55 | 104 |  |
| Nc1ncnc2[nH]nc(Nc3ccc(F)cc3)c12 | 78 | 103 | 93 | 101 | 90 | 90 | 58 | 102 |  | 93 | 92 | 93 | 98 | 92 | 97 | 54 | 53 | 7 | 49 | 105 |
| CN(C)S(=O)(=O)c1ccc2c(c1)/C(=C/c1cc3c([nH]1)CCCC3)C(=O)N2 | 22 | 67 | 25 | 66 | 48 | 90 | 77 | 99 | 96 | 94 |  |  | 89 | 81 | 51 | 40 | 63 | 78 |  | 99 |
| c1ccc(-c2cnc(Nc3ccc(OCCN4CCCC4)cc3)s2)cc1 | 30 | 111 | 105 |  |  | 64 | 16 | 108 | 103 | 70 |  |  | 80 | 36 | 10 | 4 | 75 | 55 | 58 | 112 |
| O=c1cc(N2CCOCC2)oc2c1ccc1ccccc12 | 94 |  |  | 100 | 108 | 108 | 92 | 102 | 93 | 87 | 110 | 97 |  | 70 | 103 | 87 | 98 | 91 |  | 103 |
| COc1ccc2c(c1)c(C1=C(c3c[nH]c4ccccc34)C(=O)NC1=O)cn2CCCN(C)C | 79 | 114 | 81 | 102 | 50 | 99 | 65 | 101 | 99 | 57 | 111 |  | 74 | 37 | 28 | 3 | 54 | 22 |  | 104 |
| O=C(c1cc2cc(O)ccc2[nH]1)c1cc2cc(O)ccc2[nH]1 | 16 |  |  | 64 | 17 | 74 | 41 | 100 |  |  |  |  | 51 | 33 | 18 | 3 | 55 | 20 | 16 |  |
| NC(=O)Nc1sc(-c2ccc(F)cc2)cc1C(N)=O | 1 | 4 | 0 | 42 | 5 | 46 | 7 | 92 | 73 | 52 | 84 | 67 | 60 | 33 | 41 | 6 |  |  |  | 94 |
| CCCCc1c(-c2ccc(OC)cc2)[nH]c2nccnc12 | 92 | 71 | 49 | 81 | 86 | 50 | 57 | 108 | 101 |  | 91 | 109 | 48 | 41 | 73 | 68 |  | 110 | 55 | 105 |
| N#C/C(=C\c1ccc(O)c(O)c1)C(=O)NCc1ccccc1 | 104 |  |  |  |  |  |  | 102 | 100 |  |  |  |  | 72 |  | 87 |  |  |  |  |
| O=S(=O)(NCCNC/C=C/c1ccc(Br)cc1)c1cccc2cnccc12 | 100 |  |  |  |  | 79 | 29 |  |  |  |  |  |  |  |  | 62 | 71 | 53 |  |  |
| CCOC(=O)c1c(C)[nH]c(/C=C2\C(=O)Nc3ccccc32)c1C | 99 | 92 | 100 |  |  |  |  |  |  |  |  |  |  |  | 16 | 28 |  |  |  |  |
| Cn1sc(=O)n(Cc2ccccc2)c1=O | 83 | 91 | 98 |  |  | 86 | 79 | 97 | 93 | 88 | 91 | 93 | 75 | 94 | 99 | 91 | 95 | 95 |  | 89 |
